ANO1 activ = TMEM16A chloride channel activators or potentiators, primary screen, cell-based, HTS; B-score at 10 µM; actives 0.3% (n = 340,000); HEK293 TMEM16A/YFP-H148Q/I152L, iodide quench fluorescence; stronger effect = lower value; Anoctamin-1 (Mus musculus), Q8BHY3;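 active = fluorescence-ratio B-score plate-corrected deviation score at least 3 library SD below zero, with starting fluorescence score within 5 deviations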;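 also: channel opened by trigger with iodide after compound preincubation; score built on the fluorescence ratio of max minus min over baseline; more negative score means more quench and so TMEM16A activation or potentiation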
IDE act = human IDE activators in live cells, primary screen, fluorescence polarization, HEK cells, FAbeta-B substrate; Insulin-degrading enzyme (Homo sapiens), P14735; FAbeta-B cleavage; 0% vehicle, 100% cell-free pure enzyme wells; activation, % at 5.96 µM; actives 0.073% (n = 340,000); AID 493087, 2011;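 active = activation above the mean of all tested compounds plus 3 SD, set per screening campaign, cut at about 17% in these data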
Target sequence (P14735 whole entry, looked up): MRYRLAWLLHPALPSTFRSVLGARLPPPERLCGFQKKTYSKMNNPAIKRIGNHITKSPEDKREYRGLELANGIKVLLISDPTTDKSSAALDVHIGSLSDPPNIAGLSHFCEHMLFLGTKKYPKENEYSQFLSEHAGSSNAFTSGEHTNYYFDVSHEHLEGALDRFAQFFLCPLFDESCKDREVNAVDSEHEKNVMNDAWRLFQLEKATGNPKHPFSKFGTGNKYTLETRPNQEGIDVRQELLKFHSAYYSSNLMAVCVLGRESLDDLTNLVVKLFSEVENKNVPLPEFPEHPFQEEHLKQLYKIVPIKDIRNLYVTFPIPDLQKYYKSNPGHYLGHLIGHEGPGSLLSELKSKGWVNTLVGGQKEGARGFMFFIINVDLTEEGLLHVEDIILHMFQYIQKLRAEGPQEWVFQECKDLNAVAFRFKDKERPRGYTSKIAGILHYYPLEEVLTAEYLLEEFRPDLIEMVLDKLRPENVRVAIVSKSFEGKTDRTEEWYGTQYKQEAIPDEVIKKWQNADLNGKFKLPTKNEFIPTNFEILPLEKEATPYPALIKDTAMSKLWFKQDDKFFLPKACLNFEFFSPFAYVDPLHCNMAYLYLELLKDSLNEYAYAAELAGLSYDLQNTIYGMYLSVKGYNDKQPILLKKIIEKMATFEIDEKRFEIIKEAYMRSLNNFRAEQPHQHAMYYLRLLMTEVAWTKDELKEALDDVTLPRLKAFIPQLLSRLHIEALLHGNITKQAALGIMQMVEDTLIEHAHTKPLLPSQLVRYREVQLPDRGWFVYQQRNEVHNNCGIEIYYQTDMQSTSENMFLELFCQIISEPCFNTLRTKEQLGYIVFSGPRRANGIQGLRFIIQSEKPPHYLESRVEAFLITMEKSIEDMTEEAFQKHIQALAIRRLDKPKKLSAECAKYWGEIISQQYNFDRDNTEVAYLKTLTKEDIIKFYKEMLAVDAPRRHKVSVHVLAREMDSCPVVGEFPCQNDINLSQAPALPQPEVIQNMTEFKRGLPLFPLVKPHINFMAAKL
IDE inh = human IDE inhibitors in live cells, primary screen, fluorescence polarization, HEK cells, FAbetaB substrate; AID 434962, 2010; actives 0.41% (n = 320,000); inhibition, % at 5.59 µM; Insulin-degrading enzyme (Homo sapiens), P14735; FAbetaB cleavage;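 active = percent inhibition above the average of all tested compounds plus 3 SD, set per screening campaign, cut at about 16% in these data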;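 also: IDE supplied by intact live HEK cells; FP after avidin binding of uncleaved biotin substrate so inhibition keeps polarization high; 0% = DMSO wells and 100% = 60 µM reference IDE inhibitor Ii1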
TMEM16A inh = TMEM16A chloride channel inhibitors, primary screen, cell-based, HTS; Anoctamin-1 (Mus musculus), Q8BHY3; HEK293 TMEM16A/YFP iodide influx fluorescence, ionomycin; normalized B-score (activity score, 25-100; higher = stronger inhibition) at 10 µM; actives 1.2% (n = 310,000);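 active = ratio plate-corrected score three or more library SD toward inhibition, starting fluorescence score within five deviations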;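 also: score derived from kinetic fluorescence span divided by baseline fluorescence per well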
CHT inh = inhibitors of human choline transporter CHT. High affinity choline transporter 1 (Homo sapiens), Q9GZV3. CHT-expressing cells, membrane potential dye, choline response; stronger effect = lower value. B-score at 10 µM. actives 0.86% (n = 310,000). AID 488975, 2010;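 active = B-score over 3 SD under the library average, and starting fluorescence ratio not unusually high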;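 also: choline stimulus applied at its EC90 after an EC20 pre-addition; B-score computed on integrated fluorescence ratio after choline addition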
CHT PAM = CHT positive allosteric modulators, primary screen, cell-based, membrane potential dye, choline EC20. B-score at 10 µM. CHT-expressing cells; stronger effect = higher value; LV-AA mutant CHT in HEK293 cells. actives 0.49% (n = 310,000). High affinity choline transporter 1 (Homo sapiens), Q9GZV3;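 active = initial fluorescence not abnormally high and integrated response B-score, plate-corrected, over 3 SD above library mean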
CHT block conf = CHT inhibitors, confirmation, cell-based, membrane potential dye, duplicate; CHT activity remaining % of control (stronger effect = lower value), % at 10 µM; CHT-expressing cells, choline membrane potential dye; LV-to-AA substituted CHT, HEK293 cells; actives 70% (n = 2,400); shares compounds with CHT inh;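 active = choline transporter activity left, mean of duplicates at 10 µM, below buffer-only control mean minus 3 SD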;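 also: depolarization triggered by choline at its EC90 following an EC20 pre-addition; 0% = hemicholinium-3 full block and 100% = buffer-only control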
HEK293 CHT ctr = membrane potential effects in parental HEK293, counter-screen for CHT inhibitor project, cell-based, membrane potential dye; shares compounds with CHT inh; choline response; active = decrease or increase beyond buffer ±3SD; membrane potential ratio readout (active if shifted either direction beyond buffer ±3SD; no single direction) at 10 µM; actives 4% (n = 2,400); AID 493222, 2011;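 also: parental cells lack the transporter so any hit is non-specific; ratio is peak minus trough fluorescence over baseline after EC90 choline challenge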
Active calls of the source: *; i = inactive; . = no result given. The list is not random: actives were taken first. Their share in the collection is about 2.7%.

SMILES	ANO1 activ	IDE act	IDE inh	TMEM16A inh	CHT inh	CHT PAM	CHT block conf	HEK293 CHT ctr
CC(=O)c1ccc(N(CC(=O)NCCc2ccccc2)C(=O)c2csnn2)cc1	i	-2	3	i	i	i	.	.
COc1ccc(Nc2nc(NCC3CCCO3)c3ccccc3n2)c(OC)c1 (centres undefined)	i	1	3	i	i	i	.	.
Cc1ccc(Nc2nnc(-c3ccc(N4CCOCC4)c([N+](=O)[O-])c3)c3ccccc23)cc1	i	3	2	i	-5.4*	i	59%*	i
COC(=O)C(Oc1ccc2c(-c3ccc(OC)cc3)cc(=O)oc2c1)c1ccccc1 (centres undefined)	i	4	1	i	-6.2*	i	i	i
CC(=O)Nc1ccc(NC(=O)C(NS(=O)(=O)c2cccc3nsnc23)C(C)C)cc1 (centres undefined)	i	4	5	i	i	i	.	.
CC(Oc1ccccc1Cl)C(=O)Nc1ccc(S(=O)(=O)Nc2nccs2)cc1 (centres undefined)	i	4	-5	i	-7.7*	i	65%*	i
COc1ccccc1CCC(=O)OCC(=O)c1c(N)n(CC(C)C)c(=O)n(C)c1=O	i	1	-1	i	-5.7*	i	43%*	i
O=C(CS(=O)c1ccc(C(F)(F)F)cc1[N+](=O)[O-])Oc1ccccc1 (centres undefined)	i	-2	-7	i	-5*	i	-5.7%*	i
CCCCN(CCCC)c1cn[nH]c(=O)c1Cl	i	4	0	i	-6.6*	i	66%*	i
CN(C)C(=O)c1c(NC(=O)c2ccccc2)sc2c1CCC2	i	-1	2	i	i	i	.	.
CC1CCCCC1NC(=O)CCn1ccc2cc(S(=O)(=O)N3CCCC3)ccc21 (centres undefined)	i	3	8	i	-6.2*	i	41%*	i
Cc1cccc(-n2ncc3c2CCCC3NC(=O)C2CCOCC2)c1C (centres undefined)	i	1	1	i	i	i	.	.
CC(C)(C)C(=O)Nc1scc(-c2ccc(-c3ccccc3)cc2)c1C(=O)O	i	-1	5	i	-7.5*	i	37%*	i
CCN1CCC(O)(C(C(=O)OC)c2ccccc2)CC1 (centres undefined)	i	-2	.	.	.	.	.	.
O=C1CC(NS(=O)(=O)c2cccs2)CN1c1ccccc1 (centres undefined)	i	-6	1	i	i	i	.	.
CCn1c(SCC(=O)Nc2ccc(C(=O)OC)cc2)nnc1-c1cccs1	i	0	-2	i	i	i	.	.
CCCOc1ccc(/C=C2\SC(=S)N(CC3CCCO3)C2=O)cc1 (centres undefined)	i	4	0	i	i	i	.	.
COc1ccc(C(=O)N(C)CCCC2CCCC2)cc1OC1CCN(C(C)C)CC1	i	-1	-6	i	-7*	i	23%*	i
COc1ccc(CCNC(=O)c2cccc(Br)c2)cc1OC	i	2	3	i	i	i	.	.
COc1ccc(S(=O)(=O)c2cnc3ccc(OC)cc3c2N2CCC3(CC2)OCCO3)cc1	i	-2	3	i	-9.7*	i	23%*	i

High-throughput results (PubChem BioAssay)
